Drawing on PubChem BioAssay, this text covers composite z-score and z-score for five molecules.

Activity calls are given as the source filed them.

Test [1] concerns PRMT1 (protein arginine N-methyltransferase 1). Briefly: PRMT1 binders on small-molecule microarrays, primary screen, biochemical, small-molecule microarray, 635 nm fluorescence (AID 1088).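 Also: binding of Prmt1 protein to compounds spotted on small-molecule microarray slides.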 The settings on record: small-molecule microarray binding, higher = more signal.
Test [2] is described as follows: yeast growth modulation, basal conditions, primary screen, YJM789 clinical isolate, OD600, 24 h (AID 1089).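 Also: growth of clinical yeast isolate S. cerevisiae YJM 789 seeded 1000 cells per well; test concentration not given here.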 The settings on record: S. cerevisiae YJM789 growth, higher = more signal, called active from +8 up or from −8 down.
Test [3] is described as follows: fission yeast growth modulation, primary screen, strain 972, OD600, 24 h, no modulator (AID 1090).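 Also: basal condition with compound alone and no growth modifier present; test concentration not given here.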 The settings on record: S. pombe 972 growth, higher = more signal, called active from +8 up or from −8 down.
Test [4] can be described thus: S. cerevisiae growth modulation with rapamycin, primary screen, strain BY4716, OD600, 96 h (AID 1091). Also: test concentration not given here. The following applies: higher = more signal, called active from +8 up or from −8 down.
The target of test [5] is Torsin-1A-interacting protein 2 (Homo sapiens) (UniProt Q8NFQ8). Put plainly: LULL1 binders on small-molecule microarray, primary screen, cell lysate, human LULL1 lysate, 635/667 nm fluorescence (AID 1092).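 Also: probe is lysate of COS7 cells overexpressing human LULL1; score merges per-feature 667 nm fluorescence with signal-to-noise.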 The settings on record: hLULL1 lysate binding, 635 nm fluorescence, higher = more signal.
Torsin-1A-interacting protein 2 (Homo sapiens), sequence (Q8NFQ8 whole entry, looked up): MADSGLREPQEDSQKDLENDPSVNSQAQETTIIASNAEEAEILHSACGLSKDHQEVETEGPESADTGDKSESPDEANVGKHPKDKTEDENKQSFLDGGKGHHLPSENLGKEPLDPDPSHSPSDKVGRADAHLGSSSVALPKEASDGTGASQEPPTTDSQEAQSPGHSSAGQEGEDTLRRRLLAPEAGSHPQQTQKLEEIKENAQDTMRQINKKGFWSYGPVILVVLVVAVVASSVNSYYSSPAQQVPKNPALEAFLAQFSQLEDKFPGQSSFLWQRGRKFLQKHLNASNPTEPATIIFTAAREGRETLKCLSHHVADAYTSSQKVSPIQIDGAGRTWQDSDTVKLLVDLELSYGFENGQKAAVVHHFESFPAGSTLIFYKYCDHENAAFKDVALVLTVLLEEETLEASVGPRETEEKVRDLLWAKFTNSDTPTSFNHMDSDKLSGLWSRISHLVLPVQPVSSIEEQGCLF
A short description of test [6]: E. coli growth modulation, two-sided OD650, primary screen, E. coli filamentation project, strain DRC41, 24 h (AID 1093).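 Also: MC1000 strain lacking acrAB efflux and sulA so SOS filamentation is blocked; test concentration not given here.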 The settings on record: OD650, 24 h, higher = more signal, called active from +8 up or from −8 down.
Test [7] is described as follows: small-molecule microarray binders of probe aLefty2, primary screen, biochemical, biotinylated probe, 635/667 nm fluorescence (AID 1094).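 Also: score merges spot fluorescence near 667 nm with spot signal-to-noise ratio.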 The settings on record: higher = more signal.
Test [8] deals with Noggin (protein binding on small-molecule microarray). Put plainly: Noggin binders on small-molecule microarray, primary screen, biochemical, 635/667 nm fluorescence (AID 1095).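 Also: score merges 667 nm feature fluorescence with signal to noise over triplicate slides.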 The settings on record: 635 nm fluorescence, higher = more signal.
The target of test [9] is Neurogenic locus notch homolog protein 3 (Homo sapiens) (UniProt Q9UM47). Put plainly: NOTCH3 binders on small-molecule microarray, primary screen, biochemical, 635/667 nm fluorescence (AID 1096). The following applies: NOTCH3 binding, 635 nm fluorescence, higher = more signal.
Neurogenic locus notch homolog protein 3 (Homo sapiens), sequence (Q9UM47 whole entry, looked up): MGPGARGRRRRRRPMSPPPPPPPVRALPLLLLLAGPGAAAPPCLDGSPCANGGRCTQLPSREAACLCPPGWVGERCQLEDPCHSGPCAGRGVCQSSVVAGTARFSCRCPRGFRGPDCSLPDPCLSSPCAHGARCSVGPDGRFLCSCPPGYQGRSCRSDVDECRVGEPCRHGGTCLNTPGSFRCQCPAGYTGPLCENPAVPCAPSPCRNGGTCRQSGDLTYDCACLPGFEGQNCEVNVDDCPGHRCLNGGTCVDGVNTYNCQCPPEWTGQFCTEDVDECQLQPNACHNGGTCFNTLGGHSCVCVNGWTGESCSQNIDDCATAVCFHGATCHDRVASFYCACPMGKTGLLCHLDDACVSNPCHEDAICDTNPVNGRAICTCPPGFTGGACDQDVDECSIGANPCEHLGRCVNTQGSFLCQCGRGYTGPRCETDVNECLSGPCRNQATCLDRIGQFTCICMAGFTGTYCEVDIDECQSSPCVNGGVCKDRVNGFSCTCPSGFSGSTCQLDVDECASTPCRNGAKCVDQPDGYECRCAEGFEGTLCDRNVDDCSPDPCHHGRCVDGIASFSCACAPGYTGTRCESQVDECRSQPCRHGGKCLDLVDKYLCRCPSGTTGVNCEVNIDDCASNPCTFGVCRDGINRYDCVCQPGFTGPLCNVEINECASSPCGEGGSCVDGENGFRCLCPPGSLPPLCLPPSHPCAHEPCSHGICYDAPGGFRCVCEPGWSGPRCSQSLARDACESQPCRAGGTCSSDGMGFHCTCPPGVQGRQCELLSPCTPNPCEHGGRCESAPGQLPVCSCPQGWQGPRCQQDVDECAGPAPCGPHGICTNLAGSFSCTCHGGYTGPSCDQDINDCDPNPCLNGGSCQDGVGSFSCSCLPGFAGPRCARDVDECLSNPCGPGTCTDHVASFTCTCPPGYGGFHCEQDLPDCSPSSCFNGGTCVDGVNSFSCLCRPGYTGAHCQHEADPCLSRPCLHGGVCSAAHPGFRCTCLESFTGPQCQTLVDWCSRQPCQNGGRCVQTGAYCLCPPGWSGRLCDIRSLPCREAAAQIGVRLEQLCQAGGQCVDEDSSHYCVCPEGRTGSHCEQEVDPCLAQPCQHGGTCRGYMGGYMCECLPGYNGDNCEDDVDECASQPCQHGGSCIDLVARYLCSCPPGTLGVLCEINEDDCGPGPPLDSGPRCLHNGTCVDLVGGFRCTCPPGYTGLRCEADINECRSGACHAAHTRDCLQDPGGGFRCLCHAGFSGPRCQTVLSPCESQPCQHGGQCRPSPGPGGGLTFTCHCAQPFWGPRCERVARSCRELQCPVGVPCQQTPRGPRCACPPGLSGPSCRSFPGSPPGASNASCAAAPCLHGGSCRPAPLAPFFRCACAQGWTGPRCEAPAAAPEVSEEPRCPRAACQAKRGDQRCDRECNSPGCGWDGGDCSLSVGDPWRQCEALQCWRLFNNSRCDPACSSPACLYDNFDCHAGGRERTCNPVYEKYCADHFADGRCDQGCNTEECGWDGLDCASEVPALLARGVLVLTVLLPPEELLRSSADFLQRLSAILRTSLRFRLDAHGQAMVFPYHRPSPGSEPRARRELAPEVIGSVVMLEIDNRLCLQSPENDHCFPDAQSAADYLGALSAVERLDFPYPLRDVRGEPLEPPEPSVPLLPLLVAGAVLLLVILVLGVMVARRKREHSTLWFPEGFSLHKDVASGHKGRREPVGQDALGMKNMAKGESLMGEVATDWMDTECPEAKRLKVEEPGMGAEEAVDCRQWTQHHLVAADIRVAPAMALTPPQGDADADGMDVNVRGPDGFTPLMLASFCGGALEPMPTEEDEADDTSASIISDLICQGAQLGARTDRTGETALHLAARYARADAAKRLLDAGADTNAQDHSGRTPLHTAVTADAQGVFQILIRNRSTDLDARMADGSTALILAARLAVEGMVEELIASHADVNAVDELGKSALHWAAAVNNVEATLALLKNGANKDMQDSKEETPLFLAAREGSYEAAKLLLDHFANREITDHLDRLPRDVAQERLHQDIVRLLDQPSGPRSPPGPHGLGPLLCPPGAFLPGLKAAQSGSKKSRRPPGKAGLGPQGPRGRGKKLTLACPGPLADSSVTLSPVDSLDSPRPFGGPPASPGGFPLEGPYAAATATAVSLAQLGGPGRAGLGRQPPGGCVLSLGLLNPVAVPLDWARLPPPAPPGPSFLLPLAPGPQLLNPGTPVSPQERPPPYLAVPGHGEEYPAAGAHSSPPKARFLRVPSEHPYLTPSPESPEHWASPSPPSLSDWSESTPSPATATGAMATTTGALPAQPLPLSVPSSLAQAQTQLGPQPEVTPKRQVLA
A short description of test [10]: small-molecule microarray binders of probe aEGFR, primary screen, biochemical, biotinylated probe, 635/667 nm fluorescence (AID 1097).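 Also: probe is a biotinylated anti-EGFR antibody binding compounds printed on slides; score combines fluorescence near 667 nm and signal to noise of each spot.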 The settings on record: higher = more signal.
The subject of test [11] is Plasmodium falciparum Sir2 (PF13_0152, Sir2A). Put plainly: pfSir2 binders on small-molecule microarrays, primary screen, biochemical, small-molecule microarray, 635 nm fluorescence (AID 1098).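 Also: score merges spot fluorescence intensity with its signal-to-noise ratio.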 The settings on record: small-molecule microarray binding, fluorescence 635 nm; higher = more signal.
Test [12] is described as follows: small-molecule microarray binders of probe aDKK1, primary screen, biochemical, biotinylated probe, 635/667 nm fluorescence (AID 1099).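 Also: score merges 667nm spot fluorescence with signal to noise across triplicate slides; reference of the scale not given here.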 The following applies: higher = more signal.
Test [13] in a line: small-molecule microarray binders of probe aCHRDL2, primary screen, biochemical, biotinylated probe, 635/667 nm fluorescence (AID 1100). The following applies: higher = more signal.
Test [14] is described as follows: splicing luciferase reporter signal modulators, primary screen, spliceosome inhibition project, cell-based, HEK293, splice +/- reporter (AID 1101).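 Also: HEK293 cells carrying a splicing-competent luciferase reporter gene; test concentration not given here.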 The settings on record: luminescence, 24 h, higher = more signal, called active from +8 up or from −8 down. (In a reporter assay the amount or activity of a reporter protein is the signal.)
The target of test [15] is Fibroblast growth factor 10 (Homo sapiens) (UniProt O15520). Briefly: FGF10 binders on small-molecule microarrays, primary screen, biochemical, small-molecule microarray, 635 nm fluorescence (AID 1102). The following applies: FGF10 binding, fluorescence 635 nm, higher = more signal.
Fibroblast growth factor 10 (Homo sapiens), sequence (O15520 whole entry, looked up): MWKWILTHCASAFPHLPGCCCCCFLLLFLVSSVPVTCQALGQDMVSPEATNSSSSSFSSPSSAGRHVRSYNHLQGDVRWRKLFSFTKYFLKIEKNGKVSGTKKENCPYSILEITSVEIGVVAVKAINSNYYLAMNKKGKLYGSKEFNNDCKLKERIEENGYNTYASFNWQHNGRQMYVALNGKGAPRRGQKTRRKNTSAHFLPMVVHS
The test system of test [16] is glycogen synthase kinase-3 (GSK3A per assay name; protocol says GSK3B). Briefly: GSK3 binders on small-molecule microarrays, primary screen, biochemical, small-molecule microarray, 635 nm fluorescence, GSK3A (AID 1103). Also: the record names both GSK3A and GSK3B. The settings on record: small-molecule microarray binding, fluorescence 635 nm; higher = more signal.
Test [17] deals with Epidermal growth factor receptor (Homo sapiens) (UniProt P00533). Put plainly: EGFR binders on small-molecule microarrays, primary screen, biochemical, small-molecule microarray, 635 nm fluorescence (AID 1104).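 Also: score merges 667 nm emission intensity with spot signal to noise over triplicate slides.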 The settings on record: EGFR binding, higher = more signal.
Epidermal growth factor receptor (Homo sapiens), sequence (P00533 whole entry, looked up): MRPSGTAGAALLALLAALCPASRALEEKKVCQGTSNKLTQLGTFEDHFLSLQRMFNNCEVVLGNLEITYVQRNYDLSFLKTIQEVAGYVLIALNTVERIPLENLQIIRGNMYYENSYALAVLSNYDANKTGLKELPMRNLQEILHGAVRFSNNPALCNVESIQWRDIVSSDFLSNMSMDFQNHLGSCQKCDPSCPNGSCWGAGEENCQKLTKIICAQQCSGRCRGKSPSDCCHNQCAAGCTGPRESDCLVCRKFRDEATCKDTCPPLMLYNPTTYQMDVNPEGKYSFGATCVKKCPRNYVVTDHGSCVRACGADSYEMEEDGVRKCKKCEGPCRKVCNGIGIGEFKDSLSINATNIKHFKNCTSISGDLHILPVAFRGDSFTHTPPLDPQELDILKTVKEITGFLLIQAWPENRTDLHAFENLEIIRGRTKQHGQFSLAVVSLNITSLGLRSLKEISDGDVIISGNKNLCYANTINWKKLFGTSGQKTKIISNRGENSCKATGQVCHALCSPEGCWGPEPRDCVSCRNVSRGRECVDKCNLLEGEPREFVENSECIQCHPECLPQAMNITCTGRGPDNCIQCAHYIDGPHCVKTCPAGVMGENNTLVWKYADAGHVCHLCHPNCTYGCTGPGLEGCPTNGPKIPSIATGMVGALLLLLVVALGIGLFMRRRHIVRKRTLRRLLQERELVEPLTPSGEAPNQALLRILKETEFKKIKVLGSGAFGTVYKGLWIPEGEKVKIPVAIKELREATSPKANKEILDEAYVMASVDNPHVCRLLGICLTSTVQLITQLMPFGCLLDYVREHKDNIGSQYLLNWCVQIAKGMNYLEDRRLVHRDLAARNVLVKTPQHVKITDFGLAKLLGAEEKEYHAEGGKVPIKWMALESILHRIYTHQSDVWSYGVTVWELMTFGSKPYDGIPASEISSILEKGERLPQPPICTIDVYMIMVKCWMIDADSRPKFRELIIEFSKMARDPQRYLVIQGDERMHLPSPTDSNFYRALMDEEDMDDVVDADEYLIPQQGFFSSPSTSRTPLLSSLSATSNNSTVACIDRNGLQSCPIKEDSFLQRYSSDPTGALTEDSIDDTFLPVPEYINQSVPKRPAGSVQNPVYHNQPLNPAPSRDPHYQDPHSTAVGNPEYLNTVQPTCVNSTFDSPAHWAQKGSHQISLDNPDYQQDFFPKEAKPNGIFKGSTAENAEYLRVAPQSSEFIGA
Test [18] has as its target Follistatin-related protein 3 (Homo sapiens) (UniProt O95633). Briefly: FSTL3 binders on small-molecule microarrays, primary screen, biochemical, small-molecule microarray, 635 nm fluorescence (AID 1105).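 Also: score merges emission near 667 nm and signal to noise per printed spot across three slides.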 The following applies: FSTL3 binding, higher = more signal.
Test [19] concerns the target Dickkopf-related protein 1 (Homo sapiens) (UniProt O94907). Put plainly: DKK1 binders on small-molecule microarrays, primary screen, biochemical, small-molecule microarray, 635 nm fluorescence scan (AID 1106).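 Also: score merges emission near 667 nm with signal to noise over three replicate slides.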 The settings on record: DKK1 binding, higher = more signal.
Test [20] relates to Inhibin beta A chain (activin A). Briefly: INHBA (activin A) binders on microarrays, primary screen, biochemical, small-molecule microarray, 635 nm fluorescence scan (AID 1107).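 Also: mouse activin A protein probed at 4.33 µg/mL on printed slides; score merges bound-protein fluorescence near 667 nm with spot signal-to-noise.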 The settings on record: small-molecule microarray binding, higher = more signal.

Dickkopf-related protein 1 (Homo sapiens), sequence (O94907 whole entry, looked up): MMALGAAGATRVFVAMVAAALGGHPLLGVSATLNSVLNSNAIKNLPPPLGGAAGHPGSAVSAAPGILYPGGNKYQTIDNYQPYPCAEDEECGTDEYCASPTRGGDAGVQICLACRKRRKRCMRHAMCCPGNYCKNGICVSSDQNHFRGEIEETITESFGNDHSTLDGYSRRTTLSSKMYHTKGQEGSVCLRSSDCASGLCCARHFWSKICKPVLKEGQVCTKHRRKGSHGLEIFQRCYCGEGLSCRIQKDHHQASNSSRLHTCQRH
Follistatin-related protein 3 (Homo sapiens), sequence (O95633 whole entry, looked up): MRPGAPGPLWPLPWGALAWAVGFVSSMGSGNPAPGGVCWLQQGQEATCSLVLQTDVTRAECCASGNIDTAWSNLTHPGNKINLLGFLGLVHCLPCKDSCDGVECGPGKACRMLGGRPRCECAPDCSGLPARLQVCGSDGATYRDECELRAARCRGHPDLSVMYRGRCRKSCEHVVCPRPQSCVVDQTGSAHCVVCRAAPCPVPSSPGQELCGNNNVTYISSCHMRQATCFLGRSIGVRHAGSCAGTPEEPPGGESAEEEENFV

`C[C@@H](OCc1ccccc1)C1NC(=O)[C@@]23C(=O)N[C@@H](Cc4ccccc4)C2[C@H](C)[C@@]2(C)O[C@H]2C3/C=C/C/C=C\CNC(=O)[C@H](Cc2ccccc2)NC1=O` (stereo not given in full): the composite z-score in [1] is 0.448; in test [5], 0.956; in [7], -0.23; in test [8] it was 0.762; in test [9], 0.655; in test [10] it was -0.0257. In addition, the composite z-score was 0.21 in test [11]; -0.288 in test [12]; -0.743 in test [13]; 1.35 in test [15]; 0.297 in test [16]; 0.12 in test [17]. Besides, the composite z-score in test [18] was 0.869; in test [19], 0.443; in [20] it was 1.08. Also, the z-score is -0.712 (inactive) in test [2]; -0.985 (inactive) in test [3]; -0.0389 (inactive) in test [4]; 1.29 (inactive) in [6]; -0.708 (inactive) in test [14].

Consider `COc1ccc(NN2C(C(O)c3cc(C(F)(F)F)cc(C(F)(F)F)c3)C=CC3C(=O)N(C4CCCCC4)C(=O)C32)cc1` (stereo not given), for which the composite z-score in test [1] came out at 1.28; in test [5], 2.59; in [7], 0.849; in test [8], 0.535; in test [9], 1.06; in [10], 0.705. Also, the composite z-score in test [11] is 1.12; in test [12] it was 1.28; in [13], 0.751; in test [15], 0.37; in test [16], 0.977; in [17] it was 0.0981. The composite z-score in test [18] is 0.384; in [19] it was -0.292; in [20], 0.639. The z-score in test [2] is -0.0995 (inactive); in test [3] it was 0.495 (inactive); in test [4] it was 0.518 (inactive); in test [6] it was -0.804 (inactive); in test [14] it was -1.08 (inactive).

On to `Cc1ccccc1C(O)C1C=CC2C(=O)N(c3ccccc3)C(=O)C2N1Nc1ccccc1F` (stereo not given), for which the composite z-score in [1] was 1.16; in test [5], 3.41; in [7], 0.496; in test [8], -0.471; in [9] it was 1.12; in test [10], 0.0122. The composite z-score was found to be 1.31 in test [11]; 0.938 in test [12]; 1.23 in [13]; 0.77 in test [15]; 0.45 in test [16]; 0.153 in test [17]. Also, the composite z-score is 0.836 in test [18], -0.6 in test [19] and 1.04 in test [20]. Moreover, the z-score is 0.0769 (inactive) in [2]; 0.592 (inactive) in test [3]; 0.764 (inactive) in test [4]; -0.927 (inactive) in test [6]; 0.476 (inactive) in [14].

`O=C1O[C@H](c2ccccc2)[C@H](c2ccccc2)N2[C@H]1[C@@H](C(=O)NC[C@H](O)c1ccccc1)[C@]1(C(=O)Nc3ccc(C#CCCO)cc31)[C@H]2c1ccccc1OCCO`: the composite z-score in test [1] is 1.54; in [5], 2.22; in test [7], -0.0499; in [8], 0.795; in test [9], 0.325; in [10] it was -0.139. The composite z-score in [11] is 1.51; in test [12], -0.232; in [13], 0.558; in test [15], 0.458; in test [16], -0.495; in test [17], -0.297. The composite z-score in test [18] was 0.577; in [19] it was -0.515; in test [20], 0.205. For the same molecule, the z-score is 1.14 (inactive) in test [2]; -2.23 (inactive) in test [3]; 3.41 (inactive) in [4]; 1.19 (inactive) in test [6]; 0.0927 (inactive) in [14].

Turning to `COCCOC(=O)N1C(=O)[C@@]2(c3cc(C#CC4(O)CCCCCC4)ccc31)[C@H](c1ccc(OCCO)cc1)N1[C@H](c3ccccc3)[C@H](c3ccccc3)OC(=O)[C@H]1[C@@H]2C(=O)N1CCCCCCC1`, the composite z-score in test [1] worked out at 1.55; in test [5], 3.09; in test [7] it was 1.15; in test [8] it was 1.82; in [9], 1.11; in [10], 0.753. The composite z-score in test [11] is 1.74; in test [12], 1.63; in test [13] it was 0.965; in test [15] it was 1.35; in [16], 1.32; in test [17], 0.825. Besides, the composite z-score in test [18] came to 1.51; in test [19], 0.988; in [20], 1.74. In addition, the z-score in test [2] is 1.42 (inactive); in test [3], 0.598 (inactive); in [4] it was 3.68 (inactive); in [6], 0.436 (inactive); in test [14], -1.55 (inactive).
